The other results are listed elsewhere or left out. Results filed as inconclusive are left out. Values without a mark were called inactive. Calls of active or inactive are those of the source. Calls come from the whole dose curve; as a rule, active = well fitted inhibition curve with a large enough effect; inconclusive = small, poorly fitted or top-dose-only effect; inactive = flat fitted curve, though single readings scatter.
Assay: qHTS Assay for Inhibitors of Fructose-1,6-bisphosphate Aldolase from Giardia Lamblia: Mammalian cellular toxicity (AID 2786);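 note: compound exposure lasted 48 h before reading; nearly all actives have a fitted effect of over 60% in size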
Details: mammalian cell viability counter-screen; series mostly up to 57.5 µM; viability change, negative = toxicity: at the top concentration
Text: NIH Chemical Genomics Center [NCGC]
NIH Molecular Libraries Probe Production centers Network [MLPCN]
Assay Provider: Osnat Herzberg, University of Maryland
The objective of this project is to obtain compounds that inhibit Giardia lamblia growth. G. lamblia is a human pathogen which afflicts impoverished nations; it is the most common cause of outbreaks of diarrhea in the United States. During the course of our study of potential drug targets in Giardia, we have identified the Class II (Zn2+ functions in electrophilic catalysis) fructose-1,6-bisphosphate aldolase (FBPA) as an excellent candidate for drug targeting. FBPA is a key glycolytic pathway enzyme, essential for G. lamblia survival. The human FBPA belongs to the Class I aldolases, which have a different substrate binding site structure and a radically different catalytic mechanism (employing a lysine-Schiff base intermediate). Therefore, affinity-based or mechanism-based inhibitors of the Giardia FBPA are expected not to interfere with the catalytic function of the human FBPA.
A glyceraldehyde-3-phosphate dehydrogenase/triose phosphate isomerase/NAD/arsenate coupled assay was adapted to the 1536-well HTP format for use in the primary screen. This was done by coupling it to a diaphorase/resazurin/resorufin reaction that can be monitored by fluorescence (excitation, 544 nm; emission, 590 nm). Compounds identified in this screen will be further evaluated by coupling the glycerol-3-phosphate/triose phosphate isomerase/NADH assay to a phenazine methosulfate/tetranitroblue tetrazolium color reaction. False positives due to the dehydrogenases and diaphorase inhibition will be eliminated, and selectivity assay will triage inhibitors of mammalian triose phosphate isomerase and the Class I FBPA. G. lamblia FBPA inhibitors identified by the in vitro analyses will be examined for growth inhibition of Giardia trophozoites, and for cytotoxicity in human cells.
This assay addresses whether hits in the primary screen are cytotoxic to mammalian cells, using Chinese hamster ovary cells as a surrogate.
2uL/well media was dispensed per well into 1536-well white solid-bottom plates using Multidrop Combi dispenser. Subsequently, 23 nL/well compound solutions or DMSO controls were dispensed to the assay plates via a pintool workstation. The Chinese hamster ovary (CHO) cells were grown in T225 flasks to 70% confluence under a standard cell culture condition (ATCC), detached with 0.25% Trypsin/EDTA, and seeded at 250 cells/well in 5uL medium (Dulbecco's Modified Eagle Medium, 10% fetal bovine serum, 1x penicillin/streptomycin). The plates were incubated at 37 °C with 5% CO2 and 95% humidity for 48 hours, and then ATP content was measured following the addition of 4uL/well of ATPlite reagent and a 20 min incubation on a ViewLux plate reader.
Keywords: Fructose-bisphosphate aldolase, FBPA , Giardia lamblia , Giardia, HTS, Inhibitors
% is set by controls: 0 for no effect and ±100 for the full control effect; potency is the fitted concentration of half-maximal effect.

SMILES	viability change, negative = toxicity [%]	Potency
Cn1c(=O)[nH]c(=O)c2c1[nH]c(=S)n2Cc1ccccc1	0.432	–
CC(C)(c1ccccc1)c1ccc(OCCN2CCCC2)cc1	7.3	–
Cc1cc(C)nc(N/N=C/c2ccc([N+](=O)[O-])o2)n1	0.383	–
Cc1ccc(C(=O)Nc2nnc(C3=COCCO3)o2)cc1C	0.426	–
Oc1ccc2ccccc2c1N=Nc1nccs1	–	10 µM (active)
Cc1cc(C)c2c(=O)[nH]c(SCC(=O)Nc3ccc(Br)cc3)nc2n1	-8.04	–
O=S(=O)(c1ccc(NC(=S)NN=C(C2CC2)C2CC2)cc1)N1CCOCC1	1.01	–
O=C(NC(=S)Nc1ncccn1)c1ccccc1Br	-18.1	–
CC1CCCN(S(=O)(=O)c2ccc(C(=O)Nc3nnc(-c4ccncc4)o3)cc2)C1 (stereo not given)	-6.34	–
Cc1cc(C)n(-c2ccc(Cl)c(C(=O)O)n2)n1	7.82	–
C=CCc1cc(C)ccc1OCCCn1ccnc1	19.1	–
O=c1[nH]c(=S)[nH]c2[nH]c(=S)[nH]c12	-1.2	–
O=[N+]([O-])c1ccc2nc(-c3ccccn3)[nH]c2c1	–	25.1 µM (active)
COc1ccc(N=Nc2c(-c3ccc(OC)cc3)[nH]oc2=O)cc1	-3.71	–
O=c1nc(N/N=C/c2ccco2)cn[nH]1	3.52	–
COc1ccc(OC)c(Nc2nc(-c3ccc(O)c(O)c3)cs2)c1	-22.2	–
CCc1ccc2c(c1)C1(NN=C(c3ccccc3)S1)C(=O)N2 (stereo not given)	–	25.1 µM (active)
CN(C)CCOc1ccc(Cl)cc1C(C)(C)C	-4.49	–
CC(=O)NC1CCN(CC(=O)Nc2nccs2)CC1	-4	–
O=C(CN1CCN(Cc2ccccc2)CC1)Nc1ccc(F)c(F)c1	15.6	–

SMILES	viability change, negative = toxicity [%]	Potency
CCN(CC(=O)Nc1ccc(S(=O)(=O)N2CCCC2)cc1)CC(=O)Nc1cccc(OC)c1	-4.57	–
O=[N+]([O-])c1cc([N+](=O)[O-])c2cccnc2c1O	21.6	–
Cn1nnc(NC(=S)NC(=O)c2ccccc2)n1	-1.08	–
O=C1CCCN1CCCNC(=S)Nc1ccc(F)c(Cl)c1	-9.81	–
CSc1n[nH]c(=S)n1N	2.66	–
Clc1cccc(CN2COc3c(cc(Cl)c4cccnc34)C2)c1	–	20 µM (active)
C/C(=N\NC(N)=S)c1cccnc1	3.52	–
Cc1ccc(OCCCCc2c(C)n[nH]c2C)cc1	29.7	–
Cc1ccc(S(=O)(=O)NNC(=S)NC(C)(C)C)cc1	-3.18	–
O=C(CSc1cccc[n+]1[O-])c1ccc(-c2ccccc2)cc1	-27.7	–
CN1CCN(CCCCOc2ccccc2-c2ccccc2)CC1	-3.92	–
OCCN1CCN(C(=S)c2ccc(-c3ccccc3)cc2)CC1	6.87	–
COc1ccc(Cl)cc1C(=O)NNC(=O)c1nc2nc(C)cc(C)n2n1	12.3	–
CN1C(=O)/C(=C\c2ccc(-c3ccccc3)o2)SC1=S	-4.51	–
CCN1CCc2c(C#N)c(NCc3ccccc3)nc(NCCO)c2C1	16.3	–
O=C(CN1C(=O)COc2ccccc21)Nc1ccc(F)cc1	-16.3	–
CCS(=O)(=O)c1cc([N+](=O)[O-])c(Sc2ccccc2N)s1	6.63	–
COc1ccc(CN2CCN(Cc3ccc(OC)c(OC)c3OC)CC2)cc1	-1.43	–
O=C(N/N=C/c1ccccn1)c1cccnc1	-13.3	–
C=CCNC(=S)/N=c1/ccccn1Cc1ccccc1	25.2	–

— PubChem BioAssay (NCATS)
